Consider 7 molecules from PubChem BioAssay (Tox21).

A number with no mark means an inactive call. Results filed as inconclusive are left out. The source made the active and inactive calls. Unless noted, calls come from the whole dose curve.

A short description of test [1]: Nuclear factor erythroid 2-related factor 2/antioxidant responsive element (Nrf2/ARE) small molecule agonists: qHTS cell viability counter screen in human keratinocytes (AID 1919968; active = well fitted curve in the direction sought with a large enough effect in the repeat runs; an effect the other way counts as inactive or inconclusive; note: nearly all actives have a fitted effect of over 55% in size). The gist of the method:
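Parallel cytotoxicity read: KeratinoSens HaCaT cells, compound treatment 23 h, viability by CellTiter-Fluor fluorescence 1 h post-reagent.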
A general note: qHTS replaces the single test concentration by a dilution series.

For test [2], the target named is Gonadotropin-releasing hormone receptor (Homo sapiens) (UniProt P30968). The test is described as follows: Human gonadotropin-releasing hormone receptor (GnRHR) small molecule agonists, calcium flux assay in GnRHR-HEK293 cells (AID 1920063). Note: nearly all actives have a fitted effect of over 35% in size. The gist of the method: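 Calcium flux, agonist mode, human GnRHR stably integrated in HEK293; dye 1 h at 37 C before compound; Ex/Em=480/540 kinetic read, 3 min; 15 concentrations, triplicate.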
(Calcium flux is commonly read through the fluorescence of an indicator in the cells.)

Test [3] addresses KiSS-1 receptor (Homo sapiens) (UniProt Q969F8). Description: Human kisspeptin (KISS1R) small molecule agonists, calcium flux assay in KISS1R-HEK293 cells (AID 1920064; active = well fitted curve in the direction sought with a large enough effect in the repeat runs; an effect the other way counts as inactive or inconclusive). The gist of the method:
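Triplicate 15-concentration series were applied to dye-loaded human KISS1R HEK293 cells, and agonist-evoked calcium fluorescence was captured for 3 min.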

A short description of test [4]: p53 small molecule agonists, cell-based qHTS assay with human liver microsomes (AID 1963577).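 Note: p53 response element beta-lactamase reporter cells with liver microsomes plus NADPH.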 The method in brief:
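Metabolically competent format: test substances, human liver microsomes and NADPH (both 0.5 mg/mL final) incubated with p53RE-bla cells 16 h at 37 C. Beta-lactamase reporter signal then quantified by fluorescence.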

The nature of test [5]: p53 small molecule agonists, cell-based qHTS assay with rat liver microsomes (AID 1963578). The method in brief:
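Each plate received p53RE-bla cells, then compound, then rat liver microsomes and NADPH (both 0.5 mg/mL final). Plates were held 16 h at 37 C, and beta-lactamase activity was detected with LiveBLAzer over 2 h.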

Test [6] is described as follows: p53 small molecule agonists, cell-based qHTS assay with human liver microsomes: qHTS cell viability counter screen (AID 1963579). Note: nearly all actives have a fitted effect of over 45% in size. The method in brief: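 Tox21 library compounds, delivered from DMSO stocks, were tested on p53RE-bla cells together with 0.5 mg/mL human liver microsomes and 0.5 mg/mL NADPH (final) over 16 h at 37 C; CellTiter-Glo luminescence served as the cytotoxicity measure.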

Test [7] in a line: p53 small molecule agonists, cell-based qHTS assay with rat liver microsomes: qHTS cell viability counter screen (AID 1963580). Note: nearly all actives have a fitted effect of over 45% in size. The gist of the method:
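After the beta-lactamase ratio was read, CellTiter-Glo was added to the same wells and luminescence measured at 30 min; cells had been treated 16 h at 37 C with compounds, rat liver microsomes and NADPH (0.5 mg/mL final each).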

Test [8] can be described thus: p53 small molecule agonists, cell-based qHTS assay: qHTS cell viability counter screen (AID 1963581). Note: nearly all actives have a fitted effect of over 45% in size. Note: potency is the fitted concentration of half-maximal effect. The gist of the method:
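Multiplexed with the reporter read, a CellTiter-Glo step (30 min, room temperature) gauges ATP-based viability of HCT-116 p53RE-bla cells after 16 h compound incubation at 37 C.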

Test [9] can be described thus: p53 small molecule agonists, cell-based qHTS assay (AID 1963582; active = well fitted activation curve with a large enough effect in the signal ratio in the repeat runs, not every such curve was filed as active; the % refers to the signal ratio). The gist of the method: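 Beta-lactamase reporter cells (p53RE-bla) treated with compounds for 16 h at 37 C; FRET substrate, 2 h, room temperature; fluorescence intensity.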
Test [10] deals with 5-hydroxytryptamine receptor 2A (Homo sapiens) (UniProt P28223). Description: 5-hydroxytryptamine receptor 2A (HTR2A) small molecule antagonists, cell-based qHTS assay (AID 1963586). Note: nearly all actives have a fitted effect of over 45% in size. The gist of the method: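 CHO cells stably expressing human HTR2A were plated for 18 h at 37 C, then loaded with calcium dye for 1 h. Compounds were preincubated 5 min at room temperature before DOI (4 nM solution) was added. Kinetic fluorescence was read for 3 min.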

For test [11] the target is unchanged. Description: 5-hydroxytryptamine receptor 2A (HTR2A) small molecule agonists, cell-based qHTS assay (AID 1963587). Note: nearly all actives have a fitted effect of over 30% in size. The gist of the method:
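CHO cells stably expressing human HTR2A, plated 18 h, loaded with calcium dye 1 h at 37 C. Agonist mode: compounds added and intracellular calcium fluorescence recorded kinetically for 2 min at 1 sec intervals.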

Test [12] addresses Muscarinic acetylcholine receptor M1 (Homo sapiens) (UniProt P11229). Description: Cholinergic receptor muscarinic 1 (CHRM1) small molecule antagonists, cell-based qHTS assay (AID 1963588). Note: nearly all actives have a fitted effect of over 40% in size. The method in brief:
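Compounds were tested at 15 concentrations in three independent runs. Dye-loaded CHRM1-CHO cells were exposed 5 min at room temperature before stimulation by acetylcholine added at 50nM. Intracellular calcium was read kinetically on FDSS for 3 min.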

Test [13] shares this target. Description: Cholinergic receptor muscarinic 1 (CHRM1) small molecule agonists, cell-based qHTS assay (AID 1963589). Note: nearly all actives have a fitted effect of over 35% in size. The method in brief: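 qHTS, 15-point titration, 3 independent runs: compounds pin-transferred onto dye-loaded CHRM1-CHO cells (human M1), calcium fluorescence followed every second to detect agonism.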
A short description of test [14]: cAMP Responsive Elements (CRE) small molecule agonists, cell-based qHTS assay (AID 1963590). The method in brief:
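Quantitative HTS for CRE agonists: HEK 293T CRE-bla cells, overnight plating, 3 h compound incubation at 37 C/5% CO2, then 2 h room-temperature LiveBLAzer B/G FRET substrate loading.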

The nature of test [15]: cAMP Responsive Elements (CRE) small molecule antagonists, cell-based qHTS assay (AID 1963591; active = well fitted inhibition curve with a large enough effect in the signal ratio in the repeat runs, not every such curve was filed as active; the % refers to the signal ratio). The gist of the method: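 Fluorescence intensity from cleaved LiveBLAzer B/G substrate (2 h, room temperature) quantified CRE-bla activity in HEK 293T cells exposed 3 h to compound with 0.25 uM final NKH477.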
The target in test [16] is Beta-2 adrenergic receptor (Homo sapiens) (UniProt P07550). The test is described as follows: Adrenergic beta2 receptor (ADRB2) small molecule antagonists, cell-based qHTS assay (AID 1963592). Note: series mostly up to about 92 µM; nearly all actives have a fitted effect of over 50% in size. The method in brief: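 Assay format: CHO-ADRB2 cells, 18-20hr seeding at 37C/5% CO2, then compound plus 1nM isoproterenol agonist mix for 0.5hr RT. Homogeneous time-resolved fluorescence cAMP detection after 1hr, expressed as 665/615 nm ratio.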

The target is the same in test [17]. Description: Adrenergic beta2 receptor (ADRB2) small molecule agonists, cell-based qHTS assay (AID 1963593).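 Note: CHO cells stably overexpressing human ADRB2.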 The method in brief:
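CHO cells stably over-expressing ADRB2 were plated overnight at 37C, then dosed with compounds plus a stimulation mix containing 100uM IBMX and 25uM Ro-20-1724 for 0.5hr at room temperature. cAMP was measured by HTRF competition, 1hr.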

The target in test [18] is D(2) dopamine receptor (Homo sapiens) (UniProt P14416). Description: Dopamine D2 receptor (DRD2) small molecule agonists, cell-based qHTS assay (AID 1963594). Note: nearly all actives have a fitted effect of over 35% in size. The gist of the method:
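HEK293 cells stably expressing human DRD2, pre-treated with PDE inhibitor Ro20-1724 (0.1 mM final) and compound 10 min at room temperature, then stimulated with NKH477 (200nM […]) for 30 min. cAMP read by HTRF (665/620 nm).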

The nature of test [19]: G protein-coupled receptor (GPCR) small molecule agonists, calcium flux assay: HEK293 wild type cell line counter screen (AID 1920065). The method in brief:
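Non-specific calcium responders were flagged by adding DMSO-dissolved compounds to dye-loaded cells and reading 480/540 nm fluorescence each second for 3 min; ATP served as positive control.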

Test [20] concerns the target D(2) dopamine receptor (Homo sapiens) (UniProt P14416). Description: Dopamine D2 receptor (DRD2) small molecule antagonists, cell-based qHTS assay (AID 1963595; active = well fitted inhibition curve with a large enough effect in the signal ratio in the repeat runs, with a control signal flat; the % refers to the signal ratio). The gist of the method: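 Human DRD2 antagonist qHTS measuring cAMP by HTRF. The cells are exposed to compound for 10 min, then to NKH477 (200 nM) and quinpirole (12 nM) for 30 min at RT, with Ro20-1724 (0.1 mM) present throughout.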

Sequence of 5-hydroxytryptamine receptor 2A (Homo sapiens) (P28223 whole entry, looked up): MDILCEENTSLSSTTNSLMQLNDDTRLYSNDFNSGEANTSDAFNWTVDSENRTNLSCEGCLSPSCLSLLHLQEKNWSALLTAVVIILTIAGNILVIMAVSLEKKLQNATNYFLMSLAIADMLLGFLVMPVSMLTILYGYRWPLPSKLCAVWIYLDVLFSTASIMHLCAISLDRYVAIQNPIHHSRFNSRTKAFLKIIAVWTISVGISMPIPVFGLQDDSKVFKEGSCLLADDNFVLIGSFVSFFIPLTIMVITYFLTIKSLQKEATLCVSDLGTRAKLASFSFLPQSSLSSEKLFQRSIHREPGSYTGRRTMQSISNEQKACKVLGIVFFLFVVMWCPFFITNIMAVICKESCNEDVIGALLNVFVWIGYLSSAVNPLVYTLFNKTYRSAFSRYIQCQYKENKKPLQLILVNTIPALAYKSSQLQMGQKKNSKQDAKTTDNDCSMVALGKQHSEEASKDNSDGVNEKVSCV
Sequence of Gonadotropin-releasing hormone receptor (Homo sapiens) (P30968 whole entry, looked up): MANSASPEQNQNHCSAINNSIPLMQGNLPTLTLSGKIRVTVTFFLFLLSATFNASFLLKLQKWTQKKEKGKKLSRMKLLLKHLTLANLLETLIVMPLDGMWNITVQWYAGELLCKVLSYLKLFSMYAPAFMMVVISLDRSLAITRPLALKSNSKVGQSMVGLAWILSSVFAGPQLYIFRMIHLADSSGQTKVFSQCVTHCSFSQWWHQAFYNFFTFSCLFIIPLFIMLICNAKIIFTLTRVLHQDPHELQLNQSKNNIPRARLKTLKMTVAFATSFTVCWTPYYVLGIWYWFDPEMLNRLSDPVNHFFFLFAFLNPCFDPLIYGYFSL
Sequence of KiSS-1 receptor (Homo sapiens) (Q969F8 whole entry, looked up): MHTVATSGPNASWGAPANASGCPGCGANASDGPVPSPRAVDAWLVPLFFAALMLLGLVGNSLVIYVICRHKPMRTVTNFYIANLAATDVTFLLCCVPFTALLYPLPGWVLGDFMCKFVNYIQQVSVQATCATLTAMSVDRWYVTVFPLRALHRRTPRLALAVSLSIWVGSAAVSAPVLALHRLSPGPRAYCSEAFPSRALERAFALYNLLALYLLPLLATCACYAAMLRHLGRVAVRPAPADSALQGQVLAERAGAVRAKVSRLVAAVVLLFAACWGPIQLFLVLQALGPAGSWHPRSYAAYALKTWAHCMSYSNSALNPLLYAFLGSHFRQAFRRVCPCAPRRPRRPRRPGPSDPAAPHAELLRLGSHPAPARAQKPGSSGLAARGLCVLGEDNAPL
Sequence of Beta-2 adrenergic receptor (Homo sapiens) (P07550 whole entry, looked up): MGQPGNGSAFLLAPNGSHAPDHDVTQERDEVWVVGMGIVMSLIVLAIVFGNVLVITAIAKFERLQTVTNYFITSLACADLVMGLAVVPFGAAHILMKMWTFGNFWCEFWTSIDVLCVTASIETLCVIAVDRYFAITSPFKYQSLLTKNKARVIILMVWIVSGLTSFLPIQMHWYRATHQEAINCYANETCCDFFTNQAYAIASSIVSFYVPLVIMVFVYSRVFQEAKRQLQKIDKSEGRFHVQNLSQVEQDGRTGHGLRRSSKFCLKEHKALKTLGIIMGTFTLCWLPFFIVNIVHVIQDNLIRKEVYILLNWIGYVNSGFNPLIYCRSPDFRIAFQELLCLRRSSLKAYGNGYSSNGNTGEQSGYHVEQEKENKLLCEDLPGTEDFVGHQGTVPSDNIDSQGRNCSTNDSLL
Sequence of Muscarinic acetylcholine receptor M1 (Homo sapiens) (P11229 whole entry, looked up): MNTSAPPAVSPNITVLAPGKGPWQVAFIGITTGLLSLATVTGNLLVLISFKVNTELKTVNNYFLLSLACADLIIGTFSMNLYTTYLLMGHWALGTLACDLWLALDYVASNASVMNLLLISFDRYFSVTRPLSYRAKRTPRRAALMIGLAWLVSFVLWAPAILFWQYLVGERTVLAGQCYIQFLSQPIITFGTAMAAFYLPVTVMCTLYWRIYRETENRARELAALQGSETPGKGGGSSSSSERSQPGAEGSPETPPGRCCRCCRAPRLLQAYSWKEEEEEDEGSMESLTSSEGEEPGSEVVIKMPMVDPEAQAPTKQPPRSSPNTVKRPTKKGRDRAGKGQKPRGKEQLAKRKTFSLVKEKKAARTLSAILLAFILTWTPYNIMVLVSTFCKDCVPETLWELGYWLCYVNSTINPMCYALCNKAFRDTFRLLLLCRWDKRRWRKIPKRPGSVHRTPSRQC
Sequence of D(2) dopamine receptor (Homo sapiens) (P14416 whole entry, looked up): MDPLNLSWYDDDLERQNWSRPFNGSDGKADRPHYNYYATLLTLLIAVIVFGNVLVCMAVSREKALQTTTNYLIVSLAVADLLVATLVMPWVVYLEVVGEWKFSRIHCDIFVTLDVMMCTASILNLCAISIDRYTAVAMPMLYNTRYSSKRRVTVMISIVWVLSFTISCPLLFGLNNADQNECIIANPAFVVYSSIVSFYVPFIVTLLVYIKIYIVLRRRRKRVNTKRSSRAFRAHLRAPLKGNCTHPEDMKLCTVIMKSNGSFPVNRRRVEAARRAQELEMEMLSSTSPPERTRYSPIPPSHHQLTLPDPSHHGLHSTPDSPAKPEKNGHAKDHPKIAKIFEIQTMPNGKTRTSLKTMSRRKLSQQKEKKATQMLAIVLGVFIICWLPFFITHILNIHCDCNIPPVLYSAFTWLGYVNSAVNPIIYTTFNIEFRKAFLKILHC

As to `O=C(OCc1ccccc1)c1ccccc1O`, the Potency result in test [1], in [2], in test [3], in [4], in test [5] and in test [6] was “inactive” throughout. The Potency entry in test [7], in test [9], in [10], in test [11], in test [12] and in test [13] was “inactive” throughout. Besides, the Potency result in test [14], in [15], in [16], in [17] and in [18] was “inactive” each time. The Potency in [8] is 45.8 µM (active).

Turning to `CC1=C(/C=C/C(C)=C/C=C/C(C)=C/C(=O)O)C(C)(C)CCC1`, the Potency entry in test [1], in test [2], in [3], in test [19], in test [4] and in test [6] was “inactive” throughout. In addition, the Potency result in test [7], in test [8], in test [14], in [15], in test [16] and in test [17] was “inactive” each time. Moreover, the Potency entry in test [18] and in test [20] was “inactive” in each case.

Take `Oc1ccccc1`: the Potency entry in test [1], in [3], in test [19], in [4], in test [5] and in [6] was “inactive” each time. The Potency result in [7], in test [8], in test [9], in [14], in test [15] and in test [16] was “inactive” each time. Moreover, the Potency result in test [17], in test [18] and in [20] was “inactive” throughout.

In the case of `COc1ccc(C(=O)c2ccccc2)c(O)c1`, the Potency result in [1], in test [3], in test [19], in test [4], in [5] and in test [6] was “inactive” each time. Further, the Potency entry in [7], in test [9], in test [10], in test [11], in test [12] and in test [13] was “inactive” in each case. The Potency entry in test [15], in test [16], in test [17], in test [18] and in test [20] was “inactive” throughout.

Take `OC(CCl)CCl`: the Potency result in test [1], in test [2], in [3], in test [19], in test [4] and in test [5] was “inactive” each time. The Potency entry in test [7], in test [8], in test [9], in [10], in test [11] and in test [12] was “inactive” each time. Further, the Potency entry in test [13], in test [14], in test [15], in test [16], in test [18] and in [20] was “inactive” each time.

Consider `CCCC[P+](CCCC)(CCCC)CCCC`, for which the Potency result in test [1], in test [3], in test [19], in test [4], in test [5] and in [6] was “inactive” each time. For the same molecule, the Potency result in test [7], in test [9], in test [10], in test [11], in [12] and in test [13] was “inactive” each time. Also, the Potency entry in test [16], in [18] and in test [20] was “inactive” throughout.

Consider `CC(=O)Nc1c(I)c(NC(C)=O)c(I)c(C(=O)O)c1I`, for which the Potency result in test [1], in [2], in test [3], in test [19], in test [6] and in test [7] was “inactive” each time. The Potency result in test [8], in [14], in test [15], in test [16], in test [18] and in test [20] was “inactive” each time.
